From article PMC5540273 (PLoS ONE, 2017)

Assays:
Conditions in all cases: concentration: 1 μM, replicates: in singlicate; n = 1
[1] = tested on: PIP5K1A
[2] = tested on: PIP5K1C
[3] = tested on: PIP5K2B
[4] = tested on: T1, PIP5K2C
T1 construct: gene PIP4K2C

[5] = tested on: T2, PKAC-alpha
T2 construct: gene PRKACA

[6] = tested on: T3, PKAC-beta
T3 construct: gene PRKACB

[7] = tested on: PKMYT1
[8] = tested on: PKN1
[9] = tested on: PKN2
[10] = tested on: PLK1
[11] = tested on: PLK2
[12] = tested on: PLK3
[13] = tested on: PLK4
[14] = tested on: PRKCD
[15] = tested on: PRKCE
[16] = tested on: PRKCH
[17] = tested on: PRKCI
[18] = tested on: PRKCQ
[19] = tested on: PRKD1
[20] = tested on: PRKD2
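Also: KINOMEscan kinase panel screen.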

Structure (SMILES) | %Inh [1] | %Inh [2] | %Inh [3] | %Inh [4] | %Inh [5] | %Inh [6] | %Inh [7] | %Inh [8] | %Inh [9] | %Inh [10] | %Inh [11] | %Inh [12] | %Inh [13] | %Inh [14] | %Inh [15] | %Inh [16] | %Inh [17] | %Inh [18] | %Inh [19] | %Inh [20]
Cn1cc(-c2ccc3c(c2)CCN3C(=O)Cc2cccc(Cl)c2)c2c(N)ncnc21 [GSK2606590] | 0% | 22% | 10% | 1% | 7% | 5% | 9% | 0% | 0% | 7% | 0% | 0% | 6% | 15% | 0% | 27% | 0% | 10% | 0% | 0%
Cc1occc1-c1ncc(OC[C@@H](N)Cc2c[nH]c3ccccc23)cc1-c1ccc2[nH]nc(C)c2c1.O=C(O)C(F)(F)F [GSK682037] | 75% | 19% | 40% | 0% | 99.8% | 99.5% | 7% | 28% | 64% | 0% | 0% | 0% | 0% | 100% | 99.8% | 97.5% | 28% | 97.7% | 90% | 99.6%
CC(=O)Nc1nc2cnc(Nc3cc(NC(=O)c4cccc(C5(C#N)CC5)c4Cl)ccc3C)nc2s1 | 8% | 4% | 46% | 0% | 0% | 0% | 0% | 0% | 0% | 0% | 4% | 0% | 0% | 29% | 0% | 0% | 0% | 39% | 0% | 4%
CNC(=O)c1ccccc1Nc1nc(Nc2ccc(N3CCOCC3)cc2)ncc1Cl.Cl [GSK1576028] | 45% | 0% | 85% | 57% | 96.5% | 93.6% | 32% | 55% | 52% | 96.3% | 81% | 85% | 100% | 24% | 64% | 0% | 11% | 84% | 0% | 17%
Cc1cccc(NC(=O)Nc2ccc(Oc3ncnc4ccn(C)c34)cc2)c1 | 0% | 49% | 2% | 32% | 0% | 0% | 0% | 0% | 0% | 0% | 0% | 3% | 0% | 0% | 7% | 0% | 0% | 0% | 0% | 0%
Nc1n[nH]c2cnc(-c3ccccc3)cc12 [SB-642124] | 40% | 0% | 32% | 18% | 0% | 0% | 15% | 0% | 31% | 0% | 49% | 43% | 1% | 17% | 24% | 38% | 4% | 45% | 5% | 4%
COc1cccc(C2=C(Nc3ccc(Cl)c(C(=O)O)c3)C(=O)NC2=O)c1 [SB-390769] | 19% | 60% | 0% | 28% | 0% | 6% | 4% | 0% | 0% | 0% | 100% | 100% | 1% | 0% | 32% | 25% | 21% | 0% | 0% | 6%
C[C@@H]1CC[C@@H](C(=O)Nc2ccccc2)CN1c1cc(-c2ccc3c(N)n[nH]c3c2)nc(N)n1 [GSK2286062] | 0% | 18% | 3% | 4% | 0% | 0% | 16% | 0% | 0% | 0% | 0% | 0% | 0% | 9% | 6% | 14% | 15% | 0% | 0% | 23%
Cc1ccc(F)c(C(=O)Nc2cccc(-c3nn4ccccc4c3-c3ccnc(Nc4cccc(F)c4)n3)c2)c1F [GSK361061] | 0% | 6% | 15% | 0% | 13% | 29% | 17% | 0% | 17% | 19% | 3% | 9% | 10% | 25% | 2% | 25% | 0% | 27% | 14% | 12%
C[C@@H](Oc1cc(-n2cnc3cc(-c4ccnc(NCCS(C)(=O)=O)c4)ccc32)sc1C(N)=O)c1ccccc1Cl [GSK907232] | 5% | 14% | 47% | 30% | 0% | 0% | 5% | 35% | 0% | 100% | 99.2% | 99.4% | 32% | 11% | 3% | 0% | 9% | 31% | 0% | 0%
CN(C)S(=O)(=O)c1cc(-c2ccc3nccc(-c4cccc(S(N)(=O)=O)c4)c3c2)cnc1N [GSK1669921] | 0% | 36% | 21% | 85% | 3% | 10% | 0% | 57% | 0% | 33% | 2% | 0% | 0% | 0% | 15% | 29% | 7% | 10% | 0% | 0%
CN1CCN(Cc2cccc(-c3ccc4c(Nc5ccc(Oc6ccccc6)cc5)ccnc4c3)c2)CC1 [GW578342] | 26% | 59% | 12% | 9% | 0% | 0% | 0% | 0% | 27% | 0% | 0% | 1% | 0% | 15% | 6% | 2% | 19% | 3% | 0% | 18%
CC(C)(C)c1ccc2nccc(Nc3cccc(O)c3)c2c1 [GW856795] | 29% | 40% | 8% | 7% | 90.5% | 0% | 0% | 0% | 0% | 0% | 0% | 0% | 7% | 0% | 22% | 0% | 0% | 0% | 9% | 6%
Cl.Cl.NCC(NC(=O)c1cc(-c2ccccc2)c(-c2ccnc3[nH]ccc23)s1)c1ccccc1 (stereo not drawn) [GSK1321561] | 8% | 50% | 14% | 7% | 98.3% | 97% | 3% | 25% | 19% | 5% | 30% | 0% | 4% | 98% | 69% | 86% | 37% | 49% | 38% | 8%
CC(C)c1nc(-c2cccc(NS(=O)(=O)c3c(F)cccc3F)c2F)c(-c2ccnc(Nc3ccc(N4CCOCC4)nc3)n2)s1 [GSK2008607] | 0% | 45% | 0% | 87% | 0% | 0% | 24% | 6% | 0% | 0% | 0% | 4% | 100% | 0% | 0% | 22% | 36% | 18% | 93.8% | 99.2%
